# Activity calls are given as the source filed them. Rule for the calls: active = hit-call score of the fitted dose curve at least 0.9, where 1 is the maximum; inactive = score below 0.9.
# Tests used:
# Conditions in all cases: mRNA level, 48 h; actives raise or lower the signal
# [1] = read-out: Fatty acid synthase (Homo sapiens) (UniProt P49327); test: LTEA_HepaRG_FASN: Life Technologies and Expression Analysis (LTEA) Assay for Fatty Acid Synthase (FASN) using HepaRG (AID 2283448)
# Method in brief: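 HepaRG, 48 h exposure, 8-pt half-log series top 100 uM, 0.5% DMSO vehicle, duplicates. Readout: FASN transcript by Fluidigm qRT-PCR; housekeeping-normalized; bidirectional curve fit vs DMSO baseline.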
# [2] = read-out: Cyclin D2 (CCND2), CCND2 (gene 894); test: LTEA_HepaRG_CCND2: Life Technologies and Expression Analysis (LTEA) Assay for Cyclin D2 (CCND2) using HepaRG (AID 2283449)
# Method in brief: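 CCND2 transcript levels, quantified by qRT-PCR and normalised to three housekeeping genes, were fitted bidirectionally against 0.5% DMSO. HepaRG cultures were dosed 48 h in duplicate with an 8-point half-log series up to 100 uM.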
# [3] = read-out: Cyclin Dependent Kinase Inhibitor 1A (CDKN1A), CDKN1A (gene 1026); test: LTEA_HepaRG_CDKN1A: Life Technologies and Expression Analysis (LTEA) Assay for Cyclin Dependent Kinase Inhibitor 1A (CDKN1A) using HepaRG (AID 2283450)
# Method in brief: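 Differentiated HepaRG cells in serum-free induction medium, exposed 48 h in duplicate to eight half-log concentrations up to 100 uM in 0.5% DMSO. mRNA measured by TaqMan qRT-PCR, normalized to ACTB, GAPDH, POLR2A; bidirectional fit versus DMSO.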
# [4] = read-out: Cyclin D1 (CCND1), CCND1 (gene 595); test: LTEA_HepaRG_CCND1: Life Technologies and Expression Analysis (LTEA) Assay for Cyclin D1 (CCND1) using HepaRG (AID 2283451);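 for AC50: TaqMan qRT-PCR transcript level normalised to ACTB GAPDH and POLR2A housekeeping genes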
# Method in brief: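 Differentiated HepaRG cells exposed 48 h in serum-free induction medium to eight half-log concentrations from 100 uM top, 0.5% DMSO, duplicates. CCND1 mRNA measured by Fluidigm TaqMan qRT-PCR, normalised to ACTB, GAPDH, POLR2A; bidirectional fit.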
# [5] = read-out: flavin-containing dimethylaniline monooxygenases 3 (FMO3), FMO3 (gene 2328); test: LTEA_HepaRG_FMO3: Life Technologies and Expression Analysis (LTEA) Assay for flavin-containing dimethylaniline monooxygenases 3 (FMO3) using HepaRG (AID 2283453)
# Method in brief: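 Eight-point concentration-response in serum-free HepaRG cultures (top 100 uM, 0.5% DMSO, 48 h). Read-out: FMO3 mRNA level normalized to three endogenous control genes, fitted bidirectionally versus vehicle.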
# [6] = read-out: Cytochrome P450 (CYP1A1), CYP1A1 (gene 1543); test: LTEA_HepaRG_CYP1A1: Life Technologies and Expression Analysis (LTEA) Assay for Cytochrome P450 (CYP1A1) using HepaRG (AID 2283454)
# Method in brief: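 Differentiated human HepaRG cells, after 48 h plating, exposed in duplicate for 48 h in serum-free induction medium to 8 half-log concentrations up to 100 uM in 0.5% DMSO. CYP1A1 mRNA by qRT-PCR, normalized to ACTB/GAPDH/POLR2A; bidirectional fit versus DMSO.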
# [7] = read-out: CFLAR gene, CFLAR (gene 8837); test: LTEA_HepaRG_CFLAR: Life Technologies and Expression Analysis (LTEA) Assay for CFLAR gene using HepaRG (AID 2283455)
# Method in brief: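 Transcript level by qRT-PCR (normalized to ACTB, GAPDH and POLR2A) after 48 h chemical exposure of HepaRG cells, top concentration 100 uM with half-log steps, 0.5% DMSO vehicle, duplicates; fitted bidirectionally against DMSO baseline.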
# [8] = read-out: Forkhead box O1 (FOXO1), FOXO1 (gene 2308); test: LTEA_HepaRG_FOXO1: Life Technologies and Expression Analysis (LTEA) Assay for Forkhead box O1 (FOXO1) using HepaRG (AID 2283456)
# Method in brief: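 FOXO1 transcript quantified by qRT-PCR after 48 h chemical exposure (top 100 uM, half-log steps, 0.5% DMSO) of HepaRG cells, housekeeping-normalized (ACTB/GAPDH/POLR2A). Changes fitted in both directions relative to vehicle.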
# [9] = read-out: growth arrest and DNA damage 45 (GADD45A), GADD45A (gene 1647); test: LTEA_HepaRG_GADD45A: Life Technologies and Expression Analysis (LTEA) Assay for growth arrest and DNA damage 45 (GADD45A) using HepaRG (AID 2283458)
# Method in brief: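 HepaRG, 48 h exposure, 8 conc. (top 100 uM, half-log steps), 0.5% DMSO vehicle, duplicates. Read-out: qRT-PCR mRNA level, housekeeping-normalized (ACTB/GAPDH/POLR2A). Curves fit bidirectionally vs DMSO baseline.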
# [10] = read-out: Forkhead box O3 (FOXO3), FOXO3 (gene 2309); test: LTEA_HepaRG_FOXO3: Life Technologies and Expression Analysis (LTEA) Assay for Forkhead box O3 (FOXO3) using HepaRG (AID 2283459)
# Method in brief: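 FOXO3 transcript measured by qRT-PCR (normalized to ACTB, GAPDH, POLR2A) after 48 h exposure of HepaRG cells in serum-free induction medium. Duplicates, eight half-log concentrations up to 100 uM, 0.5% DMSO; gain or loss fitted against DMSO.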
# [11] = read-out: ABC Transporter (ABCB1), ABCB1 (gene 5243); test: LTEA_HepaRG_ABCB1: Life Technologies and Expression Analysis (LTEA) Assay for ABC Transporter (ABCB1) using HepaRG (AID 2283460)
# Method in brief: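 ABCB1 transcript level measured by TaqMan qRT-PCR against three housekeeping genes after 48 h chemical exposure of differentiated HepaRG cells. Top concentration 100 uM, half-log steps, eight points, 0.5% DMSO vehicle; bidirectional fit relative to DMSO.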
# [12] = read-out: growth arrest and DNA damage 45 (GADD45B), GADD45B (gene 4616); test: LTEA_HepaRG_GADD45B: Life Technologies and Expression Analysis (LTEA) Assay for growth arrest and DNA damage 45 (GADD45B) using HepaRG (AID 2283461)
# Method in brief: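 Differentiated human HepaRG cells in serum-free induction medium exposed 48 h in duplicate to eight concentrations, top 100 uM, half-log steps, 0.5% DMSO. GADD45B mRNA by TaqMan qRT-PCR, normalized to ACTB, GAPDH, POLR2A; bidirectional fit versus DMSO.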
# [13] = read-out: ABC Transporter (ABCC3), ABCC3 (gene 8714); test: LTEA_HepaRG_ABCC3: Life Technologies and Expression Analysis (LTEA) Assay for ABC Transporter (ABCC3) using HepaRG (AID 2283462)
# Method in brief: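 Differentiated human HepaRG cells exposed 48 h in serum-free induction medium, 0.5% DMSO vehicle, 8-point half-log series to 100 uM in duplicate. ABCC3 mRNA by qRT-PCR, normalised to ACTB, GAPDH, POLR2A; bidirectional fit vs DMSO.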
# [14] = read-out: ABC Transporter (ABCB11), ABCB11 (gene 8647); test: LTEA_HepaRG_ABCB11: Life Technologies and Expression Analysis (LTEA) Assay for ABC Transporter (ABCB11) using HepaRG (AID 2283463)
# Method in brief: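 ABCB11 transcript levels quantified by TaqMan qRT-PCR against three housekeeping genes after 48 h chemical exposure of HepaRG cultures. Concentrations up to 100 uM in half-log steps, 0.5% DMSO vehicle; both induction and suppression scored.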
# [15] = read-out: ABC Transporter (ABCC2), ABCC2 (gene 1244); test: LTEA_HepaRG_ABCC2: Life Technologies and Expression Analysis (LTEA) Assay for ABC Transporter (ABCC2) using HepaRG (AID 2283464)
# Method in brief: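 Differentiated HepaRG cells in serum-free induction medium exposed 48 h to eight half-log concentrations up to 100 uM, 0.5% DMSO, in duplicate. ABCC2 mRNA measured by qRT-PCR (TaqMan, Fluidigm), normalized to ACTB, GAPDH and POLR2A. Fitted in both directions against DMSO.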
# [16] = read-out: Broad substrate specificity ATP-binding cassette transporter ABCG2 (Homo sapiens) (UniProt Q9UNQ0); test: LTEA_HepaRG_ABCG2: Life Technologies and Expression Analysis (LTEA) Assay for ABC Transporter (ABCG2) using HepaRG (AID 2283465)
# Method in brief: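 ABCG2 transcript was quantified by TaqMan qRT-PCR against three housekeeping genes in HepaRG cells. Cells were treated in duplicate for 48 h across an 8-point half-log series up to 100 uM, with 0.5% DMSO vehicle. Gain or loss versus DMSO was fit.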
# [17] = read-out: ATP-citrate lyase (ACLY), ACLY (gene 47); test: LTEA_HepaRG_ACLY: Life Technologies and Expression Analysis (LTEA) Assay for ATP-citrate lyase (ACLY) using HepaRG (AID 2283466)
# Method in brief: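 ACLY mRNA quantified by qRT-PCR on Fluidigm arrays against three housekeeping genes, after 48 h chemical treatment of HepaRG cells (top concentration 100 uM, half-log steps, 0.5% DMSO vehicle). Up- or down-regulation fitted relative to DMSO.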
# [18] = read-out: Peroxisomal acyl-coenzyme A oxidase 1 (ACOX1) gene, ACOX1 (gene 51); test: LTEA_HepaRG_ACOX1: Life Technologies and Expression Analysis (LTEA) Assay for Peroxisomal acyl-coenzyme A oxidase 1 (ACOX1) gene using HepaRG (AID 2283467)
# Method in brief: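 ACOX1 transcript levels were quantified by TaqMan qRT-PCR against three housekeeping genes after 48 h chemical exposure of differentiated human HepaRG cells. Exposure used eight half-log steps topping at 100 uM, 0.5% DMSO vehicle, in duplicate. Bidirectional curve fits were made relative to DMSO.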
# [19] = read-out: catalase (CAT), CAT (gene 847); test: LTEA_HepaRG_CAT: Life Technologies and Expression Analysis (LTEA) Assay for catalase (CAT) using HepaRG (AID 2283452)
# Method in brief: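 Expression of CAT was quantified by TaqMan qRT-PCR with ACTB/GAPDH/POLR2A normalization after 48 h chemical exposure of HepaRG. Eight-point half-log series, top 100 uM, in 0.5% DMSO; gain or loss fitted against vehicle.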
# Sequence of Broad substrate specificity ATP-binding cassette transporter ABCG2 (Homo sapiens) (Q9UNQ0 whole entry, looked up): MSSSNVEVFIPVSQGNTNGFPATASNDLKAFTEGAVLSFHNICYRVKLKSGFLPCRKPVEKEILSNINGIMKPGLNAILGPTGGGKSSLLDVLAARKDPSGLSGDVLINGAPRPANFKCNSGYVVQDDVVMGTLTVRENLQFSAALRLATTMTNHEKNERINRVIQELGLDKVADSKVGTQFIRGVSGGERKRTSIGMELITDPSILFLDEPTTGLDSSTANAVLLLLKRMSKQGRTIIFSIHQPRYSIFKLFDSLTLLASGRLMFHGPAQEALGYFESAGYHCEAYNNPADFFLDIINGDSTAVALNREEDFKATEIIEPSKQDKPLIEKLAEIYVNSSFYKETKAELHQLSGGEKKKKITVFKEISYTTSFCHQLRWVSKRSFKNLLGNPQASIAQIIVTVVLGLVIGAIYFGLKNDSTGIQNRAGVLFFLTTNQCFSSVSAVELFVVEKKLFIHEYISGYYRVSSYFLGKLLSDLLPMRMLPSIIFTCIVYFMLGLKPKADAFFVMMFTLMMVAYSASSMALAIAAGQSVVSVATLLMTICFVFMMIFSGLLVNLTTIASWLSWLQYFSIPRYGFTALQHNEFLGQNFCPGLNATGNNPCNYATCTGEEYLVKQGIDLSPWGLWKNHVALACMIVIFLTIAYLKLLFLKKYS
# Sequence of Fatty acid synthase (Homo sapiens) (P49327 whole entry, looked up): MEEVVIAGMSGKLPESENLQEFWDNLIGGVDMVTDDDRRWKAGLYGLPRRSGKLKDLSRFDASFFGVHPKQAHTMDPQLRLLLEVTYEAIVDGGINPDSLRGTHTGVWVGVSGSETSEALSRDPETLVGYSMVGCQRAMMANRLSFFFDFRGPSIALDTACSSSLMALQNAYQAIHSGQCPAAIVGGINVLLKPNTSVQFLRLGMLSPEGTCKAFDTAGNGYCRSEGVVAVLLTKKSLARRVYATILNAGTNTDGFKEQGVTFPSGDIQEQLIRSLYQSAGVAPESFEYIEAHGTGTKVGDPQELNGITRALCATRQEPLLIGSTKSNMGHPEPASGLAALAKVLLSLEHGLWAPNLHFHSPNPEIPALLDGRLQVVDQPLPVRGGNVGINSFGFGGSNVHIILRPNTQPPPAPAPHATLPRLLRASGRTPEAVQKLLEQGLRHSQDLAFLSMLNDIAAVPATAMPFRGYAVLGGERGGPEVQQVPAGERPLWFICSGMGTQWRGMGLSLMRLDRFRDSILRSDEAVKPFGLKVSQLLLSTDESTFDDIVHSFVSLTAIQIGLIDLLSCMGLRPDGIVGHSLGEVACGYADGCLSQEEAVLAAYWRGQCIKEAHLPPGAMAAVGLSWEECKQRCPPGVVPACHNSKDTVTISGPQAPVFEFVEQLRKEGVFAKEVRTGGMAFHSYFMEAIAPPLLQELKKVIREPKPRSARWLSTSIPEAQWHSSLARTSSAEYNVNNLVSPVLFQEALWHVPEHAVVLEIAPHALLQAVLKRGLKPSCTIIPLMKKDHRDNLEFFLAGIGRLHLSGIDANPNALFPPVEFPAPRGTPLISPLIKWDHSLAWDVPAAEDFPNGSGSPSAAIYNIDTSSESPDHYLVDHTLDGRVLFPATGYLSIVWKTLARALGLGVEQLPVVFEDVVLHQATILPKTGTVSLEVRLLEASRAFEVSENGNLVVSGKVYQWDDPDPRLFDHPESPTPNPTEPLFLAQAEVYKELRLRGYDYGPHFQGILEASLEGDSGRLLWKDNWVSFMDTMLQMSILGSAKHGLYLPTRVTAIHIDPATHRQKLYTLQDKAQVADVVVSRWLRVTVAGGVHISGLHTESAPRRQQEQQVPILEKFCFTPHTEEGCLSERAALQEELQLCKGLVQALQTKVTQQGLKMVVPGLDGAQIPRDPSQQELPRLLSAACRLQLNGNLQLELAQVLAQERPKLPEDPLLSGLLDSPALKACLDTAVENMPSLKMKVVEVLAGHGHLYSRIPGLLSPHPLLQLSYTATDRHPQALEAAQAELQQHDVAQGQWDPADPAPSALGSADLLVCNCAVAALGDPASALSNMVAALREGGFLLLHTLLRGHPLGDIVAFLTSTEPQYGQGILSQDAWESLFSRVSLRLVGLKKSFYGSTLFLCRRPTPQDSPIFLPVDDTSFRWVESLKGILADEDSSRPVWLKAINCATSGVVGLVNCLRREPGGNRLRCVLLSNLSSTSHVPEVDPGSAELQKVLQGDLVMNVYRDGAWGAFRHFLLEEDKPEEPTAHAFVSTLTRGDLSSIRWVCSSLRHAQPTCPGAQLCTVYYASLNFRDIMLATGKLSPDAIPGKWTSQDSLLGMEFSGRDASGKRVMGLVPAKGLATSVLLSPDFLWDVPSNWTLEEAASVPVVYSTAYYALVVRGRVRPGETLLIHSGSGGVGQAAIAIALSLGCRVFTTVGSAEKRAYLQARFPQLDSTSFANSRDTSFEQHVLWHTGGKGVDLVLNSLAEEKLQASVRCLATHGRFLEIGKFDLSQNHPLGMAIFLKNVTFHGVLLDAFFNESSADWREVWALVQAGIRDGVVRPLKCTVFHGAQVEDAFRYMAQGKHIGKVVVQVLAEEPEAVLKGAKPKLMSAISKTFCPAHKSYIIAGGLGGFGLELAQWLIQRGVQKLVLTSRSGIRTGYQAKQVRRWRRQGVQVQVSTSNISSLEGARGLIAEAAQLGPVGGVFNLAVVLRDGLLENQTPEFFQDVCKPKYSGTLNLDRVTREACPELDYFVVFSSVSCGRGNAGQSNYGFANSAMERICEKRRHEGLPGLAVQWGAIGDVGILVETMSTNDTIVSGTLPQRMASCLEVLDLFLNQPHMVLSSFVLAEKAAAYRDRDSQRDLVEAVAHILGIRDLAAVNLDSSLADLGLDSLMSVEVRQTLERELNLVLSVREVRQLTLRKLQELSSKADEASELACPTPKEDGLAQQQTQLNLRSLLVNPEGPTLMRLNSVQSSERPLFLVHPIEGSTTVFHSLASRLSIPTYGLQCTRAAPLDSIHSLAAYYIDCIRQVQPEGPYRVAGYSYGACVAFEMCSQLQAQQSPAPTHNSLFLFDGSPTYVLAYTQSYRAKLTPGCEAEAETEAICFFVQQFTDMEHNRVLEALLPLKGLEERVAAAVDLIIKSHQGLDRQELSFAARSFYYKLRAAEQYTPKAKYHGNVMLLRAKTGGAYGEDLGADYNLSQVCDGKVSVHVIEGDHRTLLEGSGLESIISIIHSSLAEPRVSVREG
compound,measurement,setting,value
CN1CCN(Cc2cc(-c3ccc4[nH]c(=O)oc4c3)co2)[C@@H](c2ccc(F)cc2)C1,outcome,[1],inactive
same,outcome,[2],inactive
same,outcome,[3],inactive
same,AC50,[4],82.5 µM (active)
same,outcome,[5],inactive
same,AC50,[6],61.3 µM (active)
same,outcome,[7],inactive
same,AC50,[8],82.2 µM (active)
same,outcome,[9],inactive
same,outcome,[10],inactive
same,outcome,[11],inactive
same,outcome,[12],inactive
same,AC50,[13],78 µM (active)
same,AC50,[14],67.9 µM (active)
same,outcome,[15],inactive
same,outcome,[16],inactive
same,outcome,[17],inactive
same,outcome,[18],inactive
c1cc(-c2ccncc2)ccn1,outcome,[1],inactive
same,outcome,[2],inactive
same,outcome,[3],inactive
same,outcome,[4],inactive
same,outcome,[19],inactive
same,outcome,[5],inactive
same,AC50,[6],50 µM (active)
same,outcome,[8],inactive
same,outcome,[9],inactive
same,outcome,[10],inactive
same,outcome,[11],inactive
same,outcome,[12],inactive
same,outcome,[13],inactive
same,outcome,[15],inactive
same,outcome,[16],inactive
same,outcome,[17],inactive
same,outcome,[18],inactive
COc1ccc2c(c1)c(CC(=O)O)c(C)n2C(=O)c1ccc(Cl)cc1,outcome,[1],inactive
same,outcome,[2],inactive
same,outcome,[3],inactive
same,outcome,[4],inactive
same,outcome,[5],inactive
same,outcome,[6],inactive
same,outcome,[7],inactive
same,outcome,[8],inactive
same,outcome,[9],inactive
same,outcome,[10],inactive
same,outcome,[11],inactive
same,outcome,[12],inactive
same,outcome,[13],inactive
same,outcome,[15],inactive
same,outcome,[16],inactive
same,outcome,[17],inactive
same,outcome,[18],inactive
Cc1ccc(C(C)C)c(O)c1,outcome,[1],inactive
same,outcome,[2],inactive
same,outcome,[3],inactive
same,outcome,[4],inactive
same,outcome,[5],inactive
same,outcome,[6],inactive
same,outcome,[7],inactive
same,outcome,[8],inactive
same,outcome,[9],inactive
same,outcome,[10],inactive
same,outcome,[11],inactive
same,outcome,[12],inactive
same,outcome,[13],inactive
same,outcome,[14],inactive
same,outcome,[15],inactive
same,outcome,[16],inactive
same,outcome,[17],inactive
same,outcome,[18],inactive
